In PubChem BioAssay AID431 (Sanford-Burnham Center for Chemical Genomics, 2006) one finds cytotoxicity data, which are given here for 101 molecules.

Hit rate of the full screen: of about 63,000 compounds, about 1,100 (1.7%) were called active. The list comes from a sample in which actives are over-represented; it also holds similar structures and randomly drawn compounds. Results with a measured potency or affinity are listed apart. Values without a mark were called inactive.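 How the source made its calls: active means compounds whose percent cytotoxicity in the single-dose primary screen, scaled between solvent and toxic-drug controls, exceeds 50; inactive means the rest.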

The nature of this assay: viability loss of HPDE-C7K cells – cell-based, fluorescence, HTS, primary screen (AID 431).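 Further: 0% = DMSO solvent wells and 100% = doxorubicin-treated wells.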 The note with it: HPDE-C7K KRASV12 cells, Alamar Blue viability, 48 h; at 10 µM; active compounds read high.
Consider `Cc1oc2c(CN3CCOCC3)c(O)ccc2c(=O)c1-c1ccccc1`, for which the cytotoxicity is -12.9%. The figure for `COc1cc(-c2nnc3n2N=C(c2ccccc2)CS3)cc(OC)c1OC` is 63.5% (active). Consider `O=C(c1ccc(F)cc1)C1CCN(CCn2c(=O)[nH]c3ccccc3c2=O)CC1`, for which the cytotoxicity is 5.6%.

With `CCOC(=O)c1[nH]c2c(c1C)C(=O)CC(c1ccc(F)cc1)C2` (stereo unspecified), the cytotoxicity is 58.4% (active).

Regarding `Cc1cc(-c2cc(-c3ccc(Cl)cc3)nc(N)c2C#N)co1`, the cytotoxicity is 92% (active). For `O=C1CCN(Cc2nnnn2CC2CCCO2)c2ccccc2N1` (stereo unspecified), the cytotoxicity is -13.4%.

As for `Cc1nnc(SC(=O)N2c3ccccc3Sc3ccccc32)s1`, the cytotoxicity was -0.5%. Under `Cc1cc(C)nc(SCc2ccc3nonc3c2)n1` stands -23.2%; under `COc1ccccc1OCCNC(=O)c1cccs1`, -0.7%; under `COC(=O)c1ccc(-c2ccco2)n1Cc1nc(-c2ccc(OC)c(OC)c2)oc1C`, 74.4% (active). The figure for `Cc1cccc2cc(CN(CC3CCCO3)C(=O)c3ccncc3)c(=O)[nH]c12` (stereo unspecified) is 7.7%; for `c1ccc2c(c1)nc(N1CCOCC1)c1c3ccccc3[nH]c21` it is -52.3%. With `COc1cccc(Oc2cn[nH]c2-c2ccc(OC)cc2O)c1`, the cytotoxicity is 80.7% (active). With `O=C(CN1CCCC1)N1c2ccccc2Sc2ccccc21`, the cytotoxicity was -4.5%.

As for `Cc1cccn2c(=O)c(C=Nc3ccccc3)c(NCc3ccco3)nc12`, the cytotoxicity is -13.4%. `CC(C)C(c1nnnn1C1CCCC1)N1CCc2ccccc21` (stereo unspecified): the cytotoxicity is -8.4%.

On to `CCOc1ccc(-c2nnc3n2N=C(c2ccc(OC)cc2)CS3)cc1`, for which the cytotoxicity was -5%. Consider `CC(NC(=O)NCC1CCCO1)(C(F)(F)F)C(F)(F)F` (stereo unspecified), for which the cytotoxicity is -11.1%. The figure for `CN1CCN(c2ncnc3c2[nH]c2ccc(F)cc23)CC1` is 5.5%; for `O=C(NCc1ccc2c(c1)OCO2)c1cnc2n(c1=O)CCS2` it is 11.4%.

Turning to `CCOC(=O)C1CCN(c2cc(=O)n(Cc3ccc(F)cc3)c(=O)[nH]2)CC1`, the cytotoxicity is -12.8%.

As to `Cc1ccc(C(=O)Nc2cccc(C(=O)NCc3ccco3)c2)cc1`, the cytotoxicity was 66.2% (active). Take `Cc1nc2ccccc2c(=O)n1/N=C/c1ccc(O)cc1`: the cytotoxicity was 24.4%. As for `CCOC(=O)N1CCN(Cc2nc(-c3ccccc3)no2)CC1`, the cytotoxicity was 11.5%. Under `O=C(CCN1CCN(c2ccccc2F)CC1)Nc1ccccc1F` stands -5.4%; under `COc1ccc(OC(=O)c2cc3ccccc3o2)cc1`, 12.8%; under `Cc1ccc(N2CC(C(=O)N3CCN(c4ccccc4)CC3)CC2=O)cc1` (stereo unspecified), 30.6%.

On to `c1ccc(Cn2nnc3c(N4CCCC4)ncnc32)cc1`, for which the cytotoxicity is 8.8%. `CCOC(=O)c1[nH]c(C)c(C(=O)Nc2cc(Cl)ccc2C)c1C`: the cytotoxicity was 55% (active).

Consider `c1ccc(CSc2nnc(-c3c[nH]c4ccccc34)o2)cc1`, for which the cytotoxicity was 1.1%.

On to `COc1ccc(C2NC(=O)c3n[nH]c(C)c32)c(OC)c1` (stereo unspecified), for which the cytotoxicity is 2.8%. In the case of `COc1ccc(CCn2c(N)c(C(=O)NCc3ccco3)c3nc4ccccc4nc32)cc1OC`, the cytotoxicity is 57.5% (active). In the case of `COc1ccc(C(=O)OC(C)CN2CCOCC2)cc1OC` (stereo unspecified), the cytotoxicity is -10%. With `COc1ccc(-c2cnc(SCC(=O)Nc3cc(C)on3)n2Cc2ccco2)cc1`, the cytotoxicity was 0.3%. Turning to `O=C(CSc1nc2ccccc2c(=O)n1C1CC1)NCc1ccccc1`, the cytotoxicity was 3.5%. With `Cc1nc(N)sc1-c1csc(Nc2ccccc2)n1`, the cytotoxicity was 49%. Take `COc1ccc(NC(=O)c2ccc(-n3nc(C)c[n+]3[O-])cc2)cc1`: the cytotoxicity was -7.1%. For `OC(CN1CCOCC1)CN(c1ccccc1)c1ccccc1` (stereo unspecified), the cytotoxicity was -10.7%. Turning to `O=C(NCc1ccc(Cl)cc1)c1ccc(COCC(F)(F)F)o1`, the cytotoxicity was 7.2%. Regarding `COc1ccc(C2C(C(=O)NCC3CCCO3)CCC(=O)N2c2ccc3c(c2)OCO3)cc1` (stereo unspecified), the cytotoxicity was -18.6%. `CCOc1ccc2nc(C(C)O)[nH]c2c1` (stereo unspecified): the cytotoxicity was 5.3%.

Consider `CCCCc1ccc(-c2ccc(C)cc2O)nc1`, for which the cytotoxicity is -28%.

`Cc1c(NC(=O)Nc2ccc(Cl)c(Cl)c2)c(=O)n(-c2ccccc2)n1C`: the cytotoxicity was 70.7% (active). Regarding `Cn1c(SCC(=O)Nc2ccc3c(c2)OCCO3)nnc1-c1ccco1`, the cytotoxicity was 10.1%. As to `OC(Cn1ccnc1)c1ccc(Cl)cc1Cl` (stereo unspecified), the cytotoxicity is 0.4%. Regarding `CCOc1ccccc1NC(=O)C1CCCN(S(=O)(=O)c2cccc3cccnc23)C1` (stereo unspecified), the cytotoxicity is 26.1%. The figure for `O=S(=O)(c1ccc(S(=O)(=O)N2CCCC2)cc1)N1CCCCCC1` is -15%; for `Cn1c(=O)[nH]c(=O)c2c1nc(CN1CCN(c3cccc(Cl)c3)CC1)n2CCCc1ccccc1` it is 6%; for `COc1ccccc1NC(=O)Nc1c(C)n(C)n(-c2ccccc2)c1=O` it is -1.8%.

With `Clc1ccccc1-c1nnc2sc(-c3ccncc3)nn12`, the cytotoxicity is 3.4%.

Take `CCC(=O)Nc1nnc(SCC(=O)Nc2ccc(F)cc2)s1`: the cytotoxicity is -4.3%. Turning to `CCOC(=O)c1[nH]c(C)c(/C=N/O)c1C`, the cytotoxicity was 0.1%.

Turning to `CC1CCCN(c2nc3ccccc3nc2C(C#N)S(=O)(=O)c2ccccc2)C1` (stereo unspecified), the cytotoxicity is 47.8%. For `COC(=O)C1=C(C)n2nnnc2NC1c1cc2ccccc2o1` (stereo unspecified), the cytotoxicity is 4.4%. Under `O=C(O)CCC(=O)OCC1CCCO1` (stereo unspecified) stands -8.8%.

In the case of `O=C(NCCc1ccccc1)c1cnn2c(C(F)F)cc(C3CC3)nc12`, the cytotoxicity was 6.9%. In the case of `COc1cc(C2CC(=O)c3c([nH]c(C(=O)OCCOC(C)C)c3C)C2)cc(OC)c1OC` (stereo unspecified), the cytotoxicity was 5.8%. The figure for `Cc1cc(C)cc(-n2nnc(C(=O)NCc3ccc(Cl)cc3)c2N)c1` is 5.6%.

Regarding `COc1cc(OC)cc(-c2cc(NC(C)=O)n[nH]2)c1`, the cytotoxicity was -2%. `O=C(c1cccs1)N1CCOCC1`: the cytotoxicity was -26.6%.

Regarding `COc1cc(-c2nnc3sc(-c4cccs4)nn23)cc(OC)c1OC`, the cytotoxicity was 62.9% (active). In the case of `COc1ccc(C2=CC(c3c(C)nn(-c4ccccc4)c3Cl)n3nnnc3N2)cc1OC` (stereo unspecified), the cytotoxicity was 84.4% (active). Take `CN(C)S(=O)(=O)c1ccc2c(c1)c(=O)c(C(=O)N1CCN(c3ccccn3)CC1)cn2C`: the cytotoxicity was 5%. For the molecule `O=C1C(C=NCCCn2ccnc2)=C(O)c2ccccc21`, the cytotoxicity is 1%. `[O-][n+]1onc2c1CCc1nnc(-c3ccccc3)cc1-2`: the cytotoxicity is 8.2%. With `CC(C)N(Cc1nc(-c2ccc(Cl)cc2)no1)C(=O)CCCN1C(=O)c2ccccc2C1=O`, the cytotoxicity was 3.9%.

`CCOC(=O)C(C)Oc1cccc2c(=O)n(CC(=O)N3CCN(C(=O)OCC)CC3)ccc12` (stereo unspecified): the cytotoxicity is -16.7%. Regarding `N#Cc1nc(COc2ccc(-c3ccccc3)cc2)oc1NCCCN1CCOCC1`, the cytotoxicity was 50.8% (active). Consider `CCOC(=O)CSC1=C(C#N)C(c2ccco2)C(C(=O)Nc2cccc(C(F)(F)F)c2)=C(C)N1` (stereo unspecified), for which the cytotoxicity was 28.1%.

For `C=CCn1c(COc2ccccc2)nnc1SCC(=O)C(C)(C)C`, the cytotoxicity was 8.4%.

For the molecule `O=S(=O)(NCCc1ccccn1)c1ccc(F)c(F)c1`, the cytotoxicity was -21.4%. On to `Cc1cc(O)c(-c2cc(C(=O)Nc3ccc(S(=O)(=O)N4CCOCC4)cc3)[nH]n2)cc1C`, for which the cytotoxicity was 6.5%. On to `COc1ccc(CCNC(=O)c2cnccn2)cc1`, for which the cytotoxicity was -0.7%.

With `O=S(=O)(c1ccc(C2CCCCC2)cc1)N1CCN(c2ncccn2)CC1`, the cytotoxicity is 0.7%. For `COc1ccc(C2CC(=O)c3c([nH]c(C(=O)OC(C)C)c3C)C2)cc1OC` (stereo unspecified), the cytotoxicity was -16.2%.

Consider `COc1ccc(C(=O)CN2C(=O)NC3(CCCc4ccccc43)C2=O)cc1OC` (stereo unspecified), for which the cytotoxicity was 3.3%. The figure for `Cc1cn([C@H]2C[C@H](N=[N+]=[N-])[C@@H](CO)O2)c(=O)[nH]c1=O` is -5.9%; for `Cc1ccc(C)c(OCC(=O)Nc2cc(C)on2)c1` it is 4.9%. The figure for `CC(=O)O[C@]1(C(C)=O)CC[C@H]2[C@@H]3C=C(Cl)C4=CC(=O)CC[C@]4(C)[C@H]3CC[C@@]21C` is 76.4% (active); for `COc1ccc(C(=O)n2c(-c3ccco3)nc3ccccc32)cc1` it is 58.3% (active); for `COc1cc(C2Nc3cc(Cl)c(S(N)(=O)=O)cc3S(=O)(=O)N2)cc(OC)c1OC` (stereo unspecified) it is -17.3%. As to `COc1ccccc1-c1nnc(NC(=O)c2ccc(S(=O)(=O)N(C)C)cc2)o1`, the cytotoxicity was -3.2%.

Regarding `c1ccc2c(c1)oc1c(Nc3ccc4c(c3)OCO4)ncnc12`, the cytotoxicity is -23.6%.

Take `CN1CCN(C(=O)c2ccc3ccccc3c2)CC1`: the cytotoxicity is -8.1%. On to `CSc1nnc(Cn2c(=O)sc3ccccc32)n1-c1ccccc1`, for which the cytotoxicity is 13%. Consider `CCOC(=O)c1c(NC(=O)c2ccco2)sc2c1CCCCC2`, for which the cytotoxicity was 11.4%. For `CCn1c2ccccc2c2cc(Nc3cc(C)nc4ncnn34)ccc21`, the cytotoxicity is 74.4% (active).

Turning to `Cc1ccc(-c2cc(C(=O)N3CCOCC3)c3ccccc3n2)cc1`, the cytotoxicity is 1.8%. Regarding `O=S(=O)(Nc1ccc2c(c1)nc1n2CCN(Cc2ccccc2)C1)c1ccccc1`, the cytotoxicity was 0.8%. The figure for `CC1CCCN(CCCNC(=O)c2coc3nc4ccccc4nc23)C1` (stereo unspecified) is 9.2%. With `CCC(=O)Nc1ccc(NC(=O)c2c(C)nc3ccccn23)cc1`, the cytotoxicity was -2.5%. As to `OCCSc1nc(-c2cccnc2)nc2ccccc12`, the cytotoxicity is 2.2%. As to `Cc1nnc2sc(-c3cccc(NC(=O)c4ccc(-c5cccc(Cl)c5)o4)c3)nn12`, the cytotoxicity is -2.2%.

On to `CCOC(=O)c1sc(NC(=O)CSc2ncn(-c3ccccc3)n2)nc1C`, for which the cytotoxicity was 76.1% (active). As for `O=C1c2oc3ccccc3c(=O)c2C(c2ccc(Br)cc2)N1c1ncccn1` (stereo unspecified), the cytotoxicity is 5.4%.

With `c1ccc(CNc2nc3ccccc3[nH]2)cc1`, the cytotoxicity is -13.8%. Under `CCOC(=O)Cc1nn2c(=O)cc(C)nc2s1` stands -0.8%; under `CC(=O)C1=C(C)NC(SCC(=O)c2cc(Cl)ccc2Cl)=C(C#N)C1c1ccco1` (stereo unspecified), 60.7% (active); under `CCCCNc1ncnc2c1cnn2-c1ccc(Cl)cc1`, 28.5%.

In the case of `Cc1cccc(Nc2nc(NCc3ccco3)nc(N3CCOCC3)n2)c1`, the cytotoxicity is 63.9% (active). Under `O=C(CNS(=O)(=O)c1cccs1)N1CCCC1` stands -3.8%.
